Assay [1] in a line: qHTS RealTime-Glo MT Cell Viability Assay in HEK293 cells - 40 hour (AID 1224874). Note: nearly all actives have a fitted effect of over 50% in size. Note: potency is the fitted concentration of half-maximal effect. The following applies: RealTime-Glo luminescence; max response: stronger effect = lower value. In short, it runs like this: (§1)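 Kinetic, non-lysing viability readout. Seed HEK293 (600/well) with reagent, incubate 5 h at 37 C/5% CO2, pin 23 nL compound in DMSO, incubate at 37 C, read luminescence at 0, 8, 16, 24, 32, 40 h.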
(In general: In qHTS, concentration-response curves come from the screen itself.)

A short description of assay [2]: A CellTox Green Cytotoxicity Assay to monitor cytotoxicity in HEK293 cells - 24 hour (AID 1224875). Note: series mostly up to about 77 µM; nearly all actives have a fitted effect of over 45% in size. An outline of the steps:
(§2)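 Real-time, in one plate: 600 HEK293 cells/well with dead-cell DNA dye, pinned compound after 5 h, 37 C incubation over 40 h; viable cells give no appreciable fluorescence.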

The nature of assay [3]: qHTS RealTime-Glo MT Cell Viability Assay in HepG2 cells - 32 hour (AID 1224877). Note: nearly all actives have a fitted effect of over 55% in size. Note: potency is the fitted concentration of half-maximal effect. In short, it runs like this: (§3)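 Compound treatment began 5 h after plating HepG2 cells (600/well) with NanoLuc luciferase and prosubstrate. Plates stayed at 37 C for 40 h; luminescence was captured at six time points, 0 h through 40 h.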
Assay [4] can be described thus: A CellTox Green Cytotoxicity Assay to monitor cytotoxicity in HepG2 cells - 24 hour (AID 1224878). Note: nearly all actives have a fitted effect of over 45% in size. Note: potency is the fitted concentration of half-maximal effect. An outline of the steps:
(§4)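 Cytotoxicity was tracked as dead-cell DNA fluorescence in HepG2 cells treated with test compounds at 37 C; each time-point value comes from one kinetic series spanning 0, 8, 16, 24, 32 and 40 h.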

The nature of assay [5]: A CellTox Green Cytotoxicity Assay to monitor cytotoxicity in HepG2 cells - 40 hour (AID 1224879). Note: nearly all actives have a fitted effect of over 40% in size. Note: potency is the fitted concentration of half-maximal effect. An outline of the steps: as §4
A short description of assay [6]: qHTS RealTime-Glo MT Cell Viability Assay in HEK293 cells - 0 hour (AID 1224880). Note: nearly all actives have a fitted effect of over 45% in size. Note: potency is the fitted concentration of half-maximal effect. In short, it runs like this: as §1
Assay [7] is described as follows: A CellTox Green Cytotoxicity Assay to monitor cytotoxicity in HEK293 cells - 32 hour (AID 1224881). Note: nearly all actives have a fitted effect of over 40% in size. Note: potency is the fitted concentration of half-maximal effect. In short, it runs like this: as §2
Assay [8] is described as follows: A CellTox Green Cytotoxicity Assay to monitor cytotoxicity in HepG2 cells - 32 hour (AID 1224883). Note: nearly all actives have a fitted effect of over 50% in size. Note: potency is the fitted concentration of half-maximal effect. An outline of the steps:
as §4

The nature of assay [9]: A CellTox Green Cytotoxicity Assay to monitor cytotoxicity in HEK293 cells - 8 hour (AID 1224884). Note: nearly all actives have a fitted effect of over 35% in size. Note: potency is the fitted concentration of half-maximal effect. In short, it runs like this: as §2
A short description of assay [10]: qHTS RealTime-Glo MT Cell Viability Assay in HepG2 cells - 16 hour (AID 1224885). Note: nearly all actives have a fitted effect of over 50% in size. An outline of the steps: as §3
A short description of assay [11]: qHTS RealTime-Glo MT Cell Viability Assay in HEK293 cells - 24 hour (AID 1224886). Note: nearly all actives have a fitted effect of over 50% in size. Note: potency is the fitted concentration of half-maximal effect. An outline of the steps: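 Quantitative high-throughput screen of the Tox21 10K library in HEK293: cells and RealTime-Glo reagents plated together, compound added at 5 h, luminescence monitored through 40 h at 37 C.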
A short description of assay [12]: qHTS RealTime-Glo MT Cell Viability Assay in HEK293 cells - 8 hour (AID 1224887). Note: nearly all actives have a fitted effect of over 50% in size. Note: potency is the fitted concentration of half-maximal effect. In short, it runs like this:
as §1

A short description of assay [13]: A CellTox Green Cytotoxicity Assay to monitor cytotoxicity in HEK293 cells - 16 hour (AID 1224888). Note: nearly all actives have a fitted effect of over 35% in size. In short, it runs like this:
as §2

Assay [14] is described as follows: qHTS RealTime-Glo MT Cell Viability Assay in HepG2 cells - 0 hour (AID 1224889). Note: nearly all actives have a fitted effect of over 50% in size. Note: potency is the fitted concentration of half-maximal effect. In short, it runs like this:
as §3

A short description of assay [15]: qHTS assay to identify small molecule antagonists of the estrogen receptor alpha (ER-alpha) signaling pathway using the BG1 cell line in the presence of 0.1 nM 17-beta-estradiol - cell viability counter screen (AID 1259241). Note: nearly all actives have a fitted effect of over 40% in size. Note: potency is the fitted concentration of half-maximal effect. In short, it runs like this: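 Following 5 days in phenol red-free medium with charcoal-stripped serum, VM7Luc4E2 cells received test compounds alongside 0.1 nM 17beta-estradiol (final) at 37C for 22 hr. Live cells were then quantified via protease-substrate fluorescence.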

Assay [16] can be described thus: qHTS assay to identify small molecule antagonists of the androgen receptor (AR) signaling pathway using the MDA cell line in the presence of 0.5 nM R1881 - cell viability counter screen (AID 1259242). Note: nearly all actives have a fitted effect of over 45% in size. Note: potency is the fitted concentration of half-maximal effect. In short, it runs like this: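 Cells seeded at 3,000/well and allowed 5 hr at 37C, 0% CO2 before compound transfer and R1881 (0.5 nM final) addition; 16 hr later, live-cell protease fluorescence indicated cytotoxicity.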

Assay [17] can be described thus: A CellTox Green Cytotoxicity Assay to monitor cytotoxicity in HepG2 cells - 0 hour (AID 1224882). Note: nearly all actives have a fitted effect of over 35% in size. Note: potency is the fitted concentration of half-maximal effect. An outline of the steps:
as §4

The nature of assay [18]: A CellTox Green Cytotoxicity Assay to monitor cytotoxicity in HepG2 cells - 8 hour (AID 1224890). Note: nearly all actives have a fitted effect of over 45% in size. Note: potency is the fitted concentration of half-maximal effect. An outline of the steps: as §4
Assay [19] is described as follows: A CellTox Green Cytotoxicity Assay to monitor cytotoxicity in HepG2 cells - 16 hour (AID 1224876). Note: nearly all actives have a fitted effect of over 45% in size. Note: potency is the fitted concentration of half-maximal effect. In short, it runs like this:
as §4

Assay [20] can be described thus: qHTS RealTime-Glo MT Cell Viability Assay in HepG2 cells - 8 hour (AID 1224873). Note: nearly all actives have a fitted effect of over 55% in size. In short, it runs like this:
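HepG2 cells (600/well) mixed with RealTime-Glo MT reagent, settled 5 h at 37 C/5% CO2 before compound addition. Nonlytic NanoLuc luminescence from viable-cell prosubstrate reduction read repeatedly during 40 h treatment at 37 C.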

Where “and” joins values, the source holds several entries; their conditions need not be identical. Identical values can stand only once. Results filed as inconclusive are left out. A structure can be active in one record and inactive in another. Calls of active or inactive are those of the source. Calls come from the whole dose curve; as a rule, active = well fitted curve in the direction sought with a large enough effect in the repeat runs; inconclusive = weak or mixed curves; inactive = no such curve, though single readings can be large; an effect the other way counts as inactive or inconclusive.
% is set by controls: 0 for no effect and ±100 for the full control effect.

Take `CC(C)(c1ccccc1)c1ccc(Nc2ccc(C(C)(C)c3ccccc3)cc2)cc1`: in assay [1], the max response was -27.1% (inactive) and -13.6% (inactive). In addition, the Potency result in [2], in assay [3], in assay [4], in assay [5], in assay [6] and in assay [7] was “inactive” throughout. In addition, the Potency result in [8], in assay [9], in assay [10], in assay [11], in assay [12] and in assay [13] was “inactive” in each case. The Potency result in assay [14], in assay [15] and in [16] was “inactive” each time.

As for `COc1ccc(CCN(C)CCCC(C#N)(c2ccc(OC)c(OC)c2)C(C)C)cc1OC` (stereo not given), the Potency entry in assay [2], in [7], in [17], in assay [9] and in assay [18] was “inactive” each time. Further, the figures for the Potency in assay [5] and in [8] were 48.9 µM (active) and 54.8 µM (active), respectively.

Take `C=CC(=O)OCCCCCCOC(=O)C=C`: the Potency in assay [1] is 49.6 µM (active) and 43.6 µM (active); in assay [3], “inactive and 49 µM (active)”; in [5], “inactive and 54.9 µM (active)”; in [11], 43.6 µM (active). The Potency entry in assay [19], in assay [4], in assay [6], in assay [17], in [8] and in assay [9] was “inactive” in each case. Moreover, the Potency entry in [14], in assay [18] and in [16] was “inactive” throughout.

Regarding `Cc1ccc(S(=O)(=O)Oc2ccc(N=Nc3ccc(-c4ccc(N=Nc5c(O)ccc6cc(S(=O)(=O)O)cc(S(=O)(=O)O)c56)c(C)c4)cc3C)cc2)cc1`, the max response in assay [1] is -0.0985% (inactive). Besides, the Potency result in assay [2], in [19], in [4], in [5], in assay [7] and in [8] was “inactive” each time. Also, the Potency entry in assay [9], in [11], in assay [12], in assay [13] and in assay [18] was “inactive” in each case. Besides, the Potency in assay [15] was 21.8 µM (active) and 14.1 µM (active); in assay [16] it was 27.4 µM (active) and 17.8 µM (active).

With `CC[C@H]1CN2CCc3cc(OC)c(OC)cc3[C@@H]2C[C@@H]1C[C@H]1NCCc2cc(OC)c(OC)cc21`, the Potency entry in assay [20], in assay [2], in [6], in assay [9], in assay [10] and in assay [13] was “inactive” in each case. In [14], the Potency entry is “inactive”. Moreover, the Potency in assay [1] was 13.9 nM (active) and 42.5 nM (active); in assay [4] it was 49.2 µM (active) and 26.8 µM (active); in assay [5] it was 49.2 µM (active) and 16.9 µM (active); in assay [8], 49.2 µM (active) and 21.3 µM (active); in assay [11], 17.4 nM (active) and 47.7 nM (active); in assay [12], 874 nM (active) and 3.38 µM (active).

For `CCC(=O)/C=C/C1C(C)=CCCC1(C)C` (stereo not given), the Potency entry in [20], in assay [19], in [3], in [4], in assay [5] and in assay [6] was “inactive” throughout. The Potency entry in assay [17], in assay [8], in [10], in [11], in [12] and in assay [14] was “inactive” throughout. In assay [16], the Potency entry was “inactive”. For the same compound, the max response in [1] was -21.5% (inactive) and 0.0714% (inactive). In addition, the Potency in [7] is 49.1 µM (active) and inactive; in assay [9] it was 39 µM (active) and inactive.

In the case of `NC(=Nc1ccccc1)Nc1ccccc1`, the Potency result in assay [20], in assay [2], in assay [3], in assay [4], in assay [5] and in assay [7] was “inactive” each time. Further, the Potency entry in assay [17], in [8], in assay [9], in assay [10], in assay [12] and in assay [14] was “inactive” in each case. Also, the Potency entry in assay [18], in assay [15] and in assay [16] was “inactive” throughout.

As for `Cc1cc(C2(c3cc(C)c(O)cc3C)OS(=O)(=O)c3ccccc32)c(C)cc1O`, the max response in assay [1] is -21.7% (inactive) and -18.4% (inactive). Besides, the Potency result in [2], in [19], in [4], in [5], in assay [7] and in assay [17] was “inactive” in each case. In addition, the Potency result in assay [8], in [9], in assay [11], in assay [12] and in assay [18] was “inactive” throughout. The Potency is 27.5 µM (active) and 24.5 µM (active) in [6]; 19.5 µM (active) and 15.5 µM (active) in assay [14]; 21.7 µM (active) and 15.4 µM (active) in assay [15]; 24.3 µM (active) and 15.4 µM (active) in assay [16].

On to `Oc1c(Cl)cc(Cl)c(Cl)c1Cc1c(O)c(Cl)cc(Cl)c1Cl`, for which the Potency result in assay [20], in [6], in assay [9], in [10], in assay [12] and in assay [13] was “inactive” each time. Further, the Potency result in assay [14] and in [18] was “inactive” in each case. The Potency in [1] was 2.45 µM (active) and 3.89 µM (active); in assay [19], “inactive and 43.6 µM (active)”; in assay [3] it was “inactive and 21.9 µM (active)”; in [4], “inactive and 38.9 µM (active)”; in [5] it was 21.8 µM (active) and 38.9 µM (active); in [7], 54.8 µM (active) and 49 µM (active) and inactive. Further, the Potency result was “inactive and 38.9 µM (active)” in assay [8]; 3.88 µM (active) in [11].

`O=C(Nc1ccccc1SSc1ccccc1NC(=O)c1ccccc1)c1ccccc1`: the Potency result in assay [20], in assay [2], in [19], in assay [6], in [17] and in [9] was “inactive” throughout. The Potency result in [10], in assay [14], in assay [18], in [15] and in [16] was “inactive” throughout. For the same compound, the Potency result in assay [3] was “inactive and 49 µM (active)”; in assay [4], “inactive and 54.9 µM (active)”; in [5], 49 µM (active); in [8], 49 µM (active).

Turning to `Oc1c(Cl)cc(Cl)cc1Sc1cc(Cl)cc(Cl)c1O`, the Potency result in [20], in [3], in assay [6], in [10], in [12] and in assay [14] was “inactive” each time. The Potency result in assay [15] was “inactive”. For the same compound, the Potency in assay [1] is 17.4 µM (active) and 22.2 µM (active) and 13.8 µM (active); in assay [4], 39.5 µM (active) and 43.6 µM (active) and inactive; in assay [7] it was 49.1 µM (active) and 43.6 µM (active) and inactive; in assay [17], “inactive and 43.6 µM (active)”; in [8], 44.4 µM (active) and 43.6 µM (active) and inactive; in assay [9], “inactive and 43.6 µM (active)”. For the same compound, the Potency in [11] was 21.9 µM (active); in assay [18], “inactive and 43.6 µM (active)”.

Turning to `COC(=O)[C@H]1[C@H]2C[C@@H]3c4[nH]c5cc(OC)ccc5c4CCN3C[C@H]2C[C@@H](OC(=O)c2cc(OC)c(OC)c(OC)c2)[C@@H]1OC`, the Potency was 4.36 µM (active) and 7.98 µM (active) and 8.49 µM (active) in assay [1]; 43.6 µM (active) and 40 µM (active) and 23.9 µM (active) in assay [5]; 4.89 µM (active) and 6.34 µM (active) and 8.49 µM (active) in [11]; 4.89 µM (active) and 6.34 µM (active) and 9.52 µM (active) in assay [12]. Besides, the Potency result in assay [2], in assay [19], in [4], in assay [6], in assay [7] and in [17] was “inactive” each time. For the same compound, the Potency result in assay [8], in assay [9], in assay [14] and in assay [15] was “inactive” in each case.

The values above are taken from PubChem BioAssay (Tox21).
